Assay results from PubChem BioAssay (NCATS).
Values joined by “and” are separate entries in the source; they are usually repeats but may differ in a detail not shown here. Equal entries are not always repeated. Results filed as inconclusive are left out. Active and inactive are the calls of the source. Unless noted, the call rests on the fitted dose curve; in most records, active means well fitted curve in the direction sought with a large enough effect; inconclusive means small, poorly fitted or top-dose-only effect, or another doubt; inactive means no such curve, though single readings can be large; an effect the other way counts as inactive or inconclusive.

Experiments:
[1] = qHTS to identify inhibitors of the type 1 interferon - major histocompatibility complex class I in skeletal muscle: primary screen against the NCATS LOPAC collection (AID 1347405);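 further: lytic HiBiT luminescence reporting HLA-B protein level; on the % scale 0 is the no-effect control and ±100 the full control effect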
How it was run: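 IFN-beta-stimulated (4 ng/ml) HLA-B HiBiT knock-in myoblasts, compound-treated 24 hrs up to 46 uM final; signal via LgBiT complementation and furimazine luminescence.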

[2] = qHTS for inhibitors of adenylyl cyclases using a fission yeast platform: a pilot screen against the NCATS LOPAC library (AID 1347410);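 further: plate controls were DMSO vehicle for no effect and DPI positive control for full effect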
How it was run: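 S. pombe CHP2027 (AC9-GNAS-PDE4D2) carrying PKA-repressed fbp1-GFP, incubated 18 h at 30C in EMM with LOPAC compounds at up to 57 uM. GFP gain-of-signal read by laser scanning cytometry; DMSO negative control.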

[3] = qHTS to identify inhibitors of the type 1 interferon - major histocompatibility complex class I in skeletal muscle: primary screen against the NCATS Mechanism Interrogation Plate v5.0 (MIPE) Libary (AID 1347411);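 further: plate controls were vehicle for no effect and reference inhibitor for full effect; nearly all actives have a fitted effect of over 65% in size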
How it was run: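 IFN-beta-driven (4 ng/ml) HLA-B-HiBit expression in CRISPR-tagged C25cl48 myoblasts; compounds 11-pt, 1:3, max 46 uM, 24 hr exposure; lytic NanoLuc complementation luminescence.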

[4] = biological target: Protein phosphatase 1D (Homo sapiens) (UniProt O15297); test: RapidFire Mass Spectrometry qHTS Assay for Modulators of WT P53-Induced Phosphatase 1 (WIP1) (AID 1347424);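 further: amount of dephosphorylated VEPPL-S-QETFS peptide product formed by WIP1; series mostly up to about 63 µM; plate controls were DMSO wells for no effect and GSK830371 inhibitor control at 10 µM for full effect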
How it was run: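 RapidFire mass spectrometry measured dephosphorylated peptide after 5 min room-temperature reaction of 2 uM VEPPL-pS-QETFS with 10 nM WIP1 (50 mM Tris-HCl pH 7.5, 30 mM MgCl2, 0.1 mM EGTA, BSA), following 1 hr compound preincubation; 1 uM isotope-labelled product standard.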

[5] = biological target: Protein phosphatase 1D (Homo sapiens) (UniProt O15297); test: Rhodamine-PBP qHTS Assay for Modulators of WT P53-Induced Phosphatase 1 (WIP1) (AID 1347425); further: % of control where 0% means no effect
How it was run: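 Steps: enzyme with Rh-PBP sensor and compounds, room-temperature incubation of 1 hr, baseline read, addition of VEPPL-pS-QETFS (10 uM final), kinetic fluorescence reads at 525/598 nm. Activity equals final minus baseline signal.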

[6] = Validation qHTS assay for inhibitors of Activation Induced Cytidine Deaminase (AID): UDG Counterscreen signal (AID 1347427); further: 0% is about no effect
How it was run: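 Fluorescence at 560 nm excitation, 665 nm emission reports UDG signal after 250 mM NaOH (2x) addition and 30 min. Enzymes (AID 1 uM, UDG 2 U/mL, at 4/3x) preincubated 10 min with compound, then 4 h with 4x 250 nM DJC20/DJC23 substrate at room temperature.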

[7] = biological target: Single-stranded DNA cytosine deaminase (Homo sapiens) (UniProt Q9GZX7); test: Validation qHTS assay for inhibitors of Activation Induced Cytidine Deaminase (AID): AID signal (AID 1347429); further: on the % scale 0 is the no-effect control and ±100 the full control effect
How it was run: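 Compounds (up to 114 uM final) are tested against AID plus UDG using DJC20/DJC23 FRET substrate. Reactions incubate 4 hr at room temperature, receive NaOH for 30 min, and are read at Ex 540/Em 590 nm.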

[8] = Primary qHTS for inhibitors of La Crosse Virus (LACV) - induced cell death in SH-SY5Y cells (AID 1508616);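 further: top concentration of the series differs between compounds; 0% = infected DMSO wells and 100% = uninfected DMSO wells; higher means more rescue of cells from virus-induced death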
How it was run: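 Screening measures cell viability in LACV-infected SH-SY5Y cultures. Compound was added before virus (0.01 MOI), and ATP was detected by luminescence 6 days later.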

[9] = biological target: Calcium and integrin-binding protein 1 (Homo sapiens) (UniProt Q99828); test: Validation qHTS for Identification of Calcium Integrin Binding protein 1 (CIB1) Competitor (AID 1508618); further: on the % scale 0 is the no-effect control and ±100 the full control effect
How it was run: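 In this qHTS validation, the LOPAC set (up to 114 uM) was tested for blocking CIB1 binding to a fluorescein-tagged alphaIIb peptide, with FP detection at 480/540 nm.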

[10] = biological target: Calcium and integrin-binding protein 1 (Homo sapiens) (UniProt Q99828); test: Primary qHTS for Identification of Calcium Integrin Binding Protein 1 (CIB1) Competitor (AID 1508620);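 further: GST tagged CIB1 binding a fluorescein labelled alphaIIb integrin peptide tracer; top concentration of the series differs between compounds; on the % scale 0 is the no-effect control and ±100 the full control effect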
How it was run: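 CIB1-GST (1 uM final) and compound incubated 15 min at room temperature before adding FITC-alphaIIb peptide tracer (100 nM final). Competition for binding read by fluorescence polarization (ex 480, em 540) after another 15 min at room temperature.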

[11] = Primary qHTS for small molecule stabilizers of the endoplasmic reticulum resident proteome: Secreted ER Calcium Modulated Protein (SERCaMP) assay (AID 1508630); further: on the % scale 0 is the no-effect control and ±100 the full control effect
How it was run: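 The SH-SY5Y reporter protocol was run at 3 concentrations up to 38.3 uM (primary) or 11 concentrations (follow-up): 16 h compound, 100 nM thapsigargin for 4 h, then extracellular luciferase luminescence.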

[12] = A High-Content qHTS Against Drug Library for the Identification of Small Molecules that Inhibit DYT1 Early Onset Primary Dystonia-Associated Cell Pathology (AID 1645839; calls by dose curve; further: series mostly up to about 46 µM)
How it was run: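 High-content imaging quantified EGFP-TorsinA mislocalization in HEK293-derived cells inducibly expressing DYT1 mutant torsinA, after 48 h exposure to compound given together with tetracycline induction. Cell count served as a toxicity channel alongside %pathology.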

[13] = biological target: Cytochrome P450 2D6 (Homo sapiens) (UniProt P10635); test: Cytochrome P450 family 2 subfamily D member 6 (CYP2D6) small molecule antagonists: luciferase biochemical (cell-free) qHTS assay (AID 1645840; active means well fitted curve in the direction sought with a large enough effect in the repeat runs; an effect the other way counts as inactive or inconclusive; further: nearly all actives have a fitted effect of over 55% in size; further: potency means the concentration at half of the fitted maximal effect)
How it was run: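 P450-Glo CYP2D6 system: proluciferin substrate converted by enzyme to luciferin, read by luminescence proportional to activity. Enzyme-substrate mix with compound 10 min at room temperature, then NADPH regeneration 1 h before detection reagent.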

[14] = biological target: Cytochrome P450 2C9 (Homo sapiens) (UniProt P11712); test: Cytochrome P450 family 2 subfamily C member 9 (CYP2C9) small molecule antagonists: luciferase biochemical (cell-free) qHTS assay (AID 1645842; active means well fitted curve in the direction sought with a large enough effect in the repeat runs; an effect the other way counts as inactive or inconclusive; further: nearly all actives have a fitted effect of over 55% in size; further: potency means the concentration at half of the fitted maximal effect)
How it was run: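 P450-Glo CYP2C9 system: proluciferin substrate with enzyme in mix containing 0.4% BSA, 10 min at room temperature, then NADPH regeneration solution added and incubated 1 h at 37C. Detection reagent stopped reaction; luminescence read after 20 min as RLU.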

[15] = biological target: Papain (Carica papaya) (UniProt P00784); test: Primary qHTS assay for inhibitors of the protease papain (AID 1645873)
[16] = qHTS to identify inhibitors of the type 1 interferon - major histocompatibility complex class I in skeletal muscle: primary screen against the NCATS Pharmaceutical Collection (AID 1347407)
How it was run: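 Immortalized human myoblasts (C25cl48) with HiBiT knocked into endogenous HLA-B*08:01 were stimulated with 4.0 ng/ml IFN-beta and treated with compounds ([…] top 46 uM) for 24 hrs at 37 C. HiBiT lytic luminescence read.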

[17] = Cell Viability qHTS for small molecule stabilizers of the endoplasmic reticulum resident proteome (AID 1508629); settings: cell viability counter-screen, 100 nM thapsigargin for final 4 h
[18] = biological target: Cytochrome P450 3A4 (Homo sapiens) (UniProt P08684); test: Cytochrome P450 family 3 subfamily A member 4 (CYP3A4) small molecule antagonists: luciferase qHTS assay (AID 1645841; active means well fitted curve in the direction sought with a large enough effect in the repeat runs; an effect the other way counts as inactive or inconclusive; further: nearly all actives have a fitted effect of over 45% in size)
How it was run: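 Luminescent CYP3A4 activity readout: compounds plus enzyme-substrate mix 10 min at room temperature, reaction started with NADPH regenerating system for 1 h, stopped with detection reagent, read after 20 min. Ketoconazole served as control.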

Papain (Carica papaya), sequence (P00784 whole entry, looked up): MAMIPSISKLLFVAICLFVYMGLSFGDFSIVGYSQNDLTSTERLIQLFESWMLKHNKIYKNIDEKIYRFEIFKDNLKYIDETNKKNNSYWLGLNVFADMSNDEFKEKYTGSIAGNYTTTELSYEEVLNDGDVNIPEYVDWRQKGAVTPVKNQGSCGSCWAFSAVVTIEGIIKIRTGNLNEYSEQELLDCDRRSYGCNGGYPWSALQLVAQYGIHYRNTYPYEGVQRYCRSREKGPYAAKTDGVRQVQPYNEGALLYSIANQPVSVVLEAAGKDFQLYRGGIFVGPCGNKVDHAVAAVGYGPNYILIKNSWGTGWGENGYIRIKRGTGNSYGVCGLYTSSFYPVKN
Cytochrome P450 2C9 (Homo sapiens), sequence (P11712 whole entry, looked up): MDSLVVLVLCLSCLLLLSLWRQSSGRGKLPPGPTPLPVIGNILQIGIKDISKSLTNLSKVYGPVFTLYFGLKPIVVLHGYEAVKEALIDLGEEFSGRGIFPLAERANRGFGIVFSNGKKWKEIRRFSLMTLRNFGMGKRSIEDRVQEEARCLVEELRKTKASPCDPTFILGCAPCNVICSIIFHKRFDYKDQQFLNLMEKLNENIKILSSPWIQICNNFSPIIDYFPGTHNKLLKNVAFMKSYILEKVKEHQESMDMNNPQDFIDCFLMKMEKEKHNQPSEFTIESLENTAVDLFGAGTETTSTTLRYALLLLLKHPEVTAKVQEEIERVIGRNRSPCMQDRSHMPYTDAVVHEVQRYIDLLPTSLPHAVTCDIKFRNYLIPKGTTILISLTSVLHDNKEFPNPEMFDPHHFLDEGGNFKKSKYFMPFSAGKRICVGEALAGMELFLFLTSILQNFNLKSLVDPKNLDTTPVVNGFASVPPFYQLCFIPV
Protein phosphatase 1D (Homo sapiens), sequence (O15297 whole entry, looked up): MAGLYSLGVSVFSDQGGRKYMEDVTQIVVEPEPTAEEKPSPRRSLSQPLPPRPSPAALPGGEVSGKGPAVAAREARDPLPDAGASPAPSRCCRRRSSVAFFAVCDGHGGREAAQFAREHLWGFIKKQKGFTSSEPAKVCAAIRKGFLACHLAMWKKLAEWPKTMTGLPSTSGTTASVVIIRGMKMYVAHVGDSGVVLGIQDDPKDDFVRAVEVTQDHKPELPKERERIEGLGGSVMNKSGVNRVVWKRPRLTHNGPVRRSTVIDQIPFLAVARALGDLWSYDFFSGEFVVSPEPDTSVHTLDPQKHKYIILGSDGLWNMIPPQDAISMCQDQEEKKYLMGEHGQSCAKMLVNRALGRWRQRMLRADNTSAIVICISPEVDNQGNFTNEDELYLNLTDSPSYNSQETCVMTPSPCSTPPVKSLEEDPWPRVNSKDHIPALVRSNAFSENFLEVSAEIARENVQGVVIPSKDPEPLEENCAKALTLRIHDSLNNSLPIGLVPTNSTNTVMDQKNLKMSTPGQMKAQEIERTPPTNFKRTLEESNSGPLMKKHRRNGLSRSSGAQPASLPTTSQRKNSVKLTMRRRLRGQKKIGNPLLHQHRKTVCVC
Calcium and integrin-binding protein 1 (Homo sapiens), sequence (Q99828 whole entry, looked up): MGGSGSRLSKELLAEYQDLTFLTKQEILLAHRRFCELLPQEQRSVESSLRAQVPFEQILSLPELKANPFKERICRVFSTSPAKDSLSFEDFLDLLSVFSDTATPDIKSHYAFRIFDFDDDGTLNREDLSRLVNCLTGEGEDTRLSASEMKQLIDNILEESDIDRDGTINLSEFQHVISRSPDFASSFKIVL
Single-stranded DNA cytosine deaminase (Homo sapiens), sequence (Q9GZX7 whole entry, looked up): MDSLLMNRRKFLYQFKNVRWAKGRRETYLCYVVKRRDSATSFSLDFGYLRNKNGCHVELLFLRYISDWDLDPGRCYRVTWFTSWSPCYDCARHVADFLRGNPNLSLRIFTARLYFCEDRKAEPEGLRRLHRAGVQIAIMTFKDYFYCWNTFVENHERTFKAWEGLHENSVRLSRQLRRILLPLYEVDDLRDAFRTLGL
Cytochrome P450 2D6 (Homo sapiens), sequence (P10635 whole entry, looked up): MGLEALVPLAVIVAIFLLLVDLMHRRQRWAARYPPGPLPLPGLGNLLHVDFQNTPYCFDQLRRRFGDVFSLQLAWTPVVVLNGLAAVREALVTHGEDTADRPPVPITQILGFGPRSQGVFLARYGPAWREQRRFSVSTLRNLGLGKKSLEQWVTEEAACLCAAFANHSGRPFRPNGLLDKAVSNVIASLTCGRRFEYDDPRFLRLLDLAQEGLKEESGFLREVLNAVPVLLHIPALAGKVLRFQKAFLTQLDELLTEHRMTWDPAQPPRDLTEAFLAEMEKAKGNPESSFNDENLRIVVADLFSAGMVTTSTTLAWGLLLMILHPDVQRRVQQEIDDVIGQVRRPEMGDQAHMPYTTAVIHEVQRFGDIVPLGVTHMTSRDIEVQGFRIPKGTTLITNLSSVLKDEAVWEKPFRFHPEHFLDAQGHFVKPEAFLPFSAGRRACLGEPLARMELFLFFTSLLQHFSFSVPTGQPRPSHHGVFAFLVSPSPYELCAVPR
Cytochrome P450 3A4 (Homo sapiens), sequence (P08684 whole entry, looked up): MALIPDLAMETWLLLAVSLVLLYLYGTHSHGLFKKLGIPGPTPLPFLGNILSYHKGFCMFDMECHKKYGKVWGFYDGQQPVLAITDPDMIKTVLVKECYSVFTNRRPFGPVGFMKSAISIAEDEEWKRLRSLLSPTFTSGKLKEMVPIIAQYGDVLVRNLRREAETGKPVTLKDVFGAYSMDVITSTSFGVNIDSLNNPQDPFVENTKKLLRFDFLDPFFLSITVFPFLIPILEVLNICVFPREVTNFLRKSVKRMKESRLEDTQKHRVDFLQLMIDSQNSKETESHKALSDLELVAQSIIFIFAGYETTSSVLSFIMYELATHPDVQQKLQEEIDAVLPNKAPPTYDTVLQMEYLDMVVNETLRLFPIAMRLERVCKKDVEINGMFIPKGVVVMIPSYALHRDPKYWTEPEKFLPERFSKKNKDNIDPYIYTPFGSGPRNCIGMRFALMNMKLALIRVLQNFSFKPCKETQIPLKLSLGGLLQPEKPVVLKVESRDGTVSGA

CCCN(CCC)C(=O)C(CCC(=O)O)NC(=O)c1ccccc1 (stereo not given)
inactive: Potency [1] | outcome [2] | Potency [3] | Potency [4] | outcome [5] | outcome [6] | Potency [7] | Potency [8] | outcome [9] | Potency [10] | Potency [11] | Potency [12] | Potency [13] | Potency [14] | Potency [15]

CCNC(=O)N1CCN(CCCC(c2ccc(F)cc2)c2ccc(F)cc2)CC1
inactive: Potency [1] | outcome [2] | Potency [4] | outcome [5] | outcome [6] | Potency [7] | Potency [8] | outcome [9] | Potency [10] | Potency [14] | Potency [15]

CCCN(CCC)CCc1cccc2c1CC(=O)N2
active: Potency [13] 2.75 µM
inactive: Potency [1] | Potency [16] | outcome [2] | Potency [4] | outcome [5] | Potency [8] | outcome [9] | Potency [10] | Potency [11] | Potency [14] | Potency [15]

OCCN1CCN(CC/C=C2/c3ccccc3Sc3ccc(C(F)(F)F)cc32)CC1
active: Potency [13] 6.92 µM
inactive: Potency [1] | outcome [2] | Potency [4] | outcome [5] | outcome [6] | Potency [7] | Potency [8] | outcome [9] | Potency [10] | Potency [15]

CN1CCN(CC(=O)N2c3ccccc3C(=O)Nc3cccnc32)CC1
inactive: Potency [1] | activity change, negative = inhibition [16] -1.82% [at 3.83 µM] | outcome [2] | activity change, negative = inhibition [4] -2.97% [at 6.17 µM] | activity change, negative = inhibition [5] 8.19% [at 4.81 µM] | Potency [7] | Potency [8] | outcome [9] | activity change, negative = inhibition [10] -0.936% [at 12.4 µM] | Potency [11] | % pathology change, negative = correction [12] 18.1% [at 4.63 µM] | activity change, negative = inhibition [14] 3.44% [at 4.83 µM] | Potency [15]

CN(C)C/C=C(/c1ccc(Br)cc1)c1cccnc1
inactive: Potency [1] | outcome [2] | Potency [4] | outcome [5] | outcome [6] | Potency [7] | Potency [8] | outcome [9] | Potency [10] | max response [17] 4.56% | Potency [14] | Potency [15]

CC(=O)Nc1nnc(S(N)(=O)=O)s1
inactive: Potency [1] | Potency [16] | outcome [2] | Potency [4] | outcome [5] | Potency [8] | outcome [9] | Potency [10] | Potency [11] | Potency [12] | Potency [13] | outcome [18] | Potency [14] | Potency [15]

CCCCNc1c(C(=O)OCC)c(C)nc2c1cnn2CC
inactive: Potency [1] | outcome [2] | Potency [4] | outcome [5] | outcome [6] | Potency [7] | Potency [8] | outcome [9] | Potency [10] | Potency [12] | Potency [15]
active: Potency [14] 17.4 µM

CNC1(C)C2CCC(C2)C1(C)C (stereo not given)
inactive: Potency [1] | outcome [2] | Potency [4] | outcome [5] | outcome [6] | Potency [7] | Potency [8] | outcome [9] | Potency [10] | Potency [14] | Potency [15]

CCCCCCCC/C=C\CCCCCCCC(=O)NCc1ccc(O)c(OC)c1
active: Potency [14] 1.1 µM and 1.69 µM
inactive: Potency [1] | Potency [16] | outcome [2] | Potency [4] | outcome [5] | Potency [8] | outcome [9] | Potency [10] | Potency [11] | Potency [13] | Potency [15]

COc1ccc(CN(CCN(C)C)c2ccccn2)cc1
inactive: Potency [1] | Potency [16] | outcome [2] | Potency [4] | outcome [5] | Potency [8] | outcome [9] | Potency [10] | Potency [12] | Potency [14] | Potency [15]

CC(=O)[C@@]1(O)CC[C@H]2[C@@H]3CCC4=CC(=O)CC[C@]4(C)[C@H]3CC[C@@]21C
inactive: Potency [1] | outcome [2] | Potency [4] | outcome [5] | outcome [6] | Potency [8] | outcome [9] | Potency [10] | Potency [11] | Potency [12] | Potency [15]

CNCCCN1c2ccccc2CCc2ccccc21
inactive: Potency [1] | Potency [16] | outcome [2] | Potency [4] | outcome [5] | Potency [8] | outcome [9] | Potency [10] | Potency [14] | Potency [15]

CN1C[C@H](C(=O)N[C@]2(C)O[C@@]3(O)[C@@H]4CCCN4C(=O)[C@H](Cc4ccccc4)N3C2=O)C[C@@H]2c3cccc4[nH]cc(c34)C[C@H]21
inactive: Potency [1] | Potency [16] | outcome [2] | Potency [4] | outcome [5] | Potency [7] | Potency [8] | Potency [10] | Potency [15]

CN1CCN(C2=Nc3ccccc3Oc3ccc(Cl)cc32)CC1
active: Potency [13] 3.89 µM
inactive: Potency [1] | Potency [16] | outcome [2] | Potency [4] | outcome [5] | Potency [7] | Potency [8] | outcome [9] | Potency [10] | max response [17] 14.4% | Potency [14] | Potency [15]

CCCOc1ccccc1-c1nc2n[nH]nc2c(=O)[nH]1
inactive: Potency [1] | Potency [16] | outcome [2] | Potency [4] | outcome [5] | outcome [6] | Potency [8] | Potency [10] | Potency [12] | Potency [13] | Potency [14] | Potency [15]

CC(=O)OCC1=C(C(=O)O)N2C(=O)[C@@H](NC(=O)Cc3cccs3)[C@H]2SC1
inactive: Potency [1] | outcome [2] | Potency [4] | outcome [5] | outcome [6] | Potency [7] | Potency [8] | outcome [9] | Potency [10] | Potency [13] | Potency [14] | Potency [15]

COc1ccc([C@@H]2Sc3ccccc3N(CCN(C)C)C(=O)[C@@H]2OC(C)=O)cc1
inactive: Potency [1] | outcome [2] | Potency [3] | Potency [4] | outcome [5] | Potency [7] | Potency [8] | outcome [9] | Potency [10] | Potency [11] | Potency [13] | Potency [14] | Potency [15]

O=C1CC2(CCCC2)CC(=O)N1CCCCN1CCN(c2ncccn2)CC1
active: Potency [13] 17.4 µM and 13.5 µM
inactive: Potency [1] | outcome [2] | Potency [4] | outcome [5] | outcome [6] | Potency [7] | Potency [8] | outcome [9] | Potency [10] | Potency [11] | Potency [12] | Potency [14] | Potency [15]

CCC(=O)c1ccc2c(c1)N(CCCN(C)C)c1ccccc1S2
inactive: Potency [1] | Potency [16] | outcome [2] | Potency [4] | outcome [5] | Potency [7] | Potency [8] | outcome [9] | Potency [10] | Potency [14] | Potency [15]
active: Potency [13] 0.49 µM
